Measurements taken from PubChem BioAssay (Tox21).
Records with an inconclusive call do not appear. A call without a number means that no potency is given here. Calls of active or inactive are those of the source. Calls come from the whole dose curve; as a rule, active = well fitted cell-killing curve with a large enough effect in the repeat runs; inconclusive = weak or mixed curves, or effect the other way; inactive = flat fitted curve, though single readings scatter.

Assays:
[1] = cAMP Responsive Elements (CRE) small molecule antagonists, cell-based qHTS assay: qHTS cell viability counter screen (AID 2060913); note: nearly all actives have a fitted effect of over 40% in size; note: potency is the fitted concentration of half-maximal effect
Method in brief: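 CRE-bla HEK293T cells (2,000/well, 18 h) given compound plus NKH477 0.25 uM final for 3 h at 37C; viability counter-screen by CellTiter-Glo luminescence in same wells after 30 min.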

[2] = cAMP Responsive Elements (CRE) small molecule agonists, cell-based qHTS assay: qHTS cell viability counter screen (AID 2060914);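 note: viability read after 3 h of compound exposure; nearly all actives have a fitted effect of over 50% in size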
Method in brief: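 CRE-bla HEK 293T cells, plated 18 h at 37 °C, were exposed to compounds for 3 h at 37 °C/5% CO2. Viability was then measured in the same wells by CellTiter-Glo luminescence after 30 min at room temperature.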

| SMILES | Potency [1] | Potency [2] |
| --- | --- | --- |
| Nc1ccc(S(N)(=O)=O)cc1 | inactive | inactive |
| CCC(=O)OC(C)(C)C1CC=C(C)CC1 (stereo unspecified) | inactive | inactive |
| CCn1c2ccccc2c2cc(N)ccc21 | inactive | inactive |
| C=CCOCC(O)CS(=O)(=O)O (stereo unspecified) | inactive | inactive |
| O=[N+]([O-])c1ccc(Oc2ccc([N+](=O)[O-])cc2)cc1 | inactive | inactive |
| O=Cc1cc2ccccc2o1 | inactive | inactive |
| C1CN(CCOCCN2CCOCC2)CCO1 | inactive | inactive |
| CS(C)(=O)=O | inactive | inactive |
| CCCCC(=O)O | inactive | inactive |
| O=C1CCC(N2C(=O)c3ccccc3C2=O)C(=O)N1 (stereo unspecified) | inactive | inactive |
| NC(=O)c1ccccc1 | inactive | inactive |
| CCCCC1CCC(=O)O1 (stereo unspecified) | inactive | inactive |
| CC[C@]1(O)C[C@H]2CN(CCc3c([nH]c4ccccc34)[C@@](C(=O)OC)(c3cc4c(cc3OC)N(C=O)[C@H]3[C@@](O)(C(=O)OC)[C@H](OC(C)=O)[C@]5(CC)C=CCN6CC[C@]43[C@@H]65)C2)C1 | inactive | inactive |
| O[C@@H]1CO[C@H]2[C@@H]1OC[C@@H]2O | inactive | inactive |
| CNC(=O)N(c1ccccc1)c1ccccc1 | inactive | inactive |
| Cc1ccc(C(C)C)c(O)c1 | inactive | inactive |
| O=C1C=CC(=O)O1 | inactive | inactive |
| CCCCCC(CC)OC(=O)CCCOc1ccc(Cl)cc1Cl (stereo unspecified) | inactive | inactive |
| CC(=O)C(C)=O | inactive | inactive |
| CCCCCCCC/C=C\CCCCCCCC(=O)NCc1ccc(O)c(OC)c1 | inactive | inactive |
| CC(=O)N(CC(=O)N(C)C)c1ccccc1 | inactive | inactive |
| CN(N=O)C(=O)N[C@@H]1[C@@H](O)[C@H](O)[C@@H](CO)O[C@@H]1O | inactive | inactive |
| Nc1c(I)cc(I)c(C(=O)N(CCC(=O)O)c2ccccc2)c1I | inactive | inactive |
| Cc1ncc(CO)c(C=O)c1O | inactive | inactive |
| Cc1c(C(=O)O)c(O)cc2c1C(=O)c1c(O)c([C@@H]3O[C@H](CO)[C@@H](O)[C@H](O)[C@H]3O)c(O)c(O)c1C2=O | inactive | inactive |
| CCC(C)c1ccccc1O (stereo unspecified) | inactive | inactive |
| N=C1C=CC(=C(c2ccc(N)cc2)c2ccc(N)cc2)C=C1 | 50.8 µM (active) | inactive |

| SMILES | Potency [1] | Potency [2] |
| --- | --- | --- |
| C=C(C)CS(=O)(=O)O | inactive | inactive |
| Nc1ccc([N+](=O)[O-])c(C(F)(F)F)c1 | inactive | inactive |
| CC(=O)O[C@H](CC(=O)[O-])C[N+](C)(C)C | inactive | inactive |
| CN1CC(=O)N/C1=N/C(=O)Nc1cccc(Cl)c1 | inactive | inactive |
| NS(=O)(=O)c1cc2c(cc1Cl)NCNS2(=O)=O | inactive | inactive |
| O=C(c1ccc(O)cc1)c1ccc(O)c(O)c1O | inactive | inactive |
| CC[C@H](NC(=O)c1cc(F)ccc1NS(=O)(=O)c1cccc2cccnc12)c1ccccc1 | inactive | inactive |
| CC1(C)[C@@H]2CC[C@]3(C2)[C@@H]1C(=O)CCC3(C)C | inactive | inactive |
| CC(C)C=O | inactive | inactive |
| CC(=O)Oc1ccc(C2(c3ccc(OC(C)=O)cc3)C(=O)Nc3ccccc32)cc1 | inactive | inactive |
| CN(C)CCOCCO | inactive | inactive |
| CCN1CCC[C@H]1CNC(=O)c1c(OC)ccc(Br)c1OC | inactive | inactive |
| O=c1[nH]c2ccccc2c(=O)n1CCCl | inactive | inactive |
| Cc1cc(N)n(-c2ccccc2)n1 | inactive | inactive |
| COc1ccc(/C=C/C(=O)c2ccc(OC)cc2OC)cc1 | inactive | inactive |
| NC(=O)c1ccncc1 | inactive | inactive |
| CCCCCCCCCCCCOCCO | inactive | inactive |
| c1ccc2cc(Nc3ccc(Nc4ccc5ccccc5c4)cc3)ccc2c1 | inactive | inactive |
| O=c1cc(O)c(Cl)c[nH]1 | inactive | inactive |
| CC(C)(CCl)c1ccccc1 | inactive | inactive |
| O=C1CCCCCCCCCCC1 | inactive | inactive |
| Cc1ccc(Cl)c(N)c1Cl | inactive | inactive |
| CN(C)c1ccc(O)c2c1C[C@H]1C[C@H]3[C@H](N(C)C)C(=O)C(C(N)=O)=C(O)[C@@]3(O)C(=O)C1=C2O | inactive | inactive |
| CCCCOCCOC(=O)c1cccnc1 | inactive | inactive |
| CN1C(C(=O)Nc2ccccn2)=C(O)c2sccc2S1(=O)=O | inactive | inactive |
| CC/C=C\CCO | inactive | inactive |
